Screening data: PubChem, National Center for Advancing Translational Sciences (NCATS)
Cruzain inh Det – qHTS Assay for Promiscuous and Specific Inhibitors of Cruzain (with detergent). Cruzipain (Trypanosoma cruzi), P25779. purified cruzain, Z-FR-AMC fluorescence, 0.01% Triton. Potency, µM, for the others: max response, negative = inhibition, most hits filed as inhibitors. hit rate 0.43% among 200,000;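 note: plate controls were neutral wells for no effect and buffer without enzyme for full effect; nearly all actives have a fitted effect of over 40% in size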
Target sequence (P25779 123-467 limits assumed): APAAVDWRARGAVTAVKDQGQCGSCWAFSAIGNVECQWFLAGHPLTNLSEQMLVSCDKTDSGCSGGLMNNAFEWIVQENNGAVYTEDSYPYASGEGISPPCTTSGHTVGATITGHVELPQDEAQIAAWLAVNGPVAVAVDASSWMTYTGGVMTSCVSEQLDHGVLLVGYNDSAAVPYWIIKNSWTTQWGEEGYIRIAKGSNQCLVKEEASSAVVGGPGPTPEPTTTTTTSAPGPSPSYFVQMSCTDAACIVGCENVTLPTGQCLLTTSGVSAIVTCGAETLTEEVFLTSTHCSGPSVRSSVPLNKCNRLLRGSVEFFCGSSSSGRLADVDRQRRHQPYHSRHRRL
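Read-out: AMC fluorescence (360 nm excitation, 450 nm emission), four reads over 2 min, first-to-third difference used. Conditions: cruzain 1.5 nM, Z-FR-AMC 2 uM, pH 5.5 acetate, 5 mM DTT, 0.01% Triton X-100.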
Cruzain noTriton – qHTS Assay for Promiscuous and Specific Inhibitors of Cruzain (without detergent); Cruzipain (Trypanosoma cruzi), P25779; Potency, µM, for the others: max response, negative = inhibition, usual class: inhibitors; hit rate 2.3% among 200,000; purified cruzain, Z-FR-AMC fluorescence, no detergent; AID 1476, 2009;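 note: plate controls were enzyme without inhibitor for no effect and buffer without enzyme for full effect; nearly all actives have a fitted effect of over 40% in size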
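Purified cruzain at 1.5 nM, pre-incubated 15 min with compound at room temperature in 100 mM sodium acetate pH 5.5, 5 mM DTT, 0.00005% Triton X-100. Reaction started with 2 uM Z-FR-AMC; AMC fluorescence increase over 60 s gives rate.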
Starred values were filed as active, the others as inactive. A selection: hits, their analogues and other compounds. The true share with any hit is near 2.4%. Calls come from the whole dose curve; as a rule, active = well fitted curve in the direction sought with a large enough effect; inconclusive = small, poorly fitted or top-dose-only effect, or another doubt; inactive = no such curve, though single readings can be large; an effect the other way counts as inactive or inconclusive. Potency is the fitted concentration of half-maximal effect.

How did COc1cc2c(cc1NC(=O)c1ccccc1C)n(C)c(=O)n2C do in these assays?
Cruzain inh Det: -2%; Cruzain noTriton: -4%

What do the screens show for `COCCOc1cc(NC(=O)c2sccc2Oc2ccc([N+](=O)[O-])cc2F)c(Cl)cc1Cl`?
Cruzain inh Det: 1%; Cruzain noTriton: 16µM*

How did CCOc1ccccc1N1C(=O)CC(N(O)c2ccccc2)C1=O (stereo not drawn) do in these assays?
Cruzain inh Det: -1%; Cruzain noTriton: -5%

Results for C=CCn1c(=N)c(C(=O)NCCCOC)cc2c(=O)n3ccccc3nc21 ?
Cruzain inh Det: 32µM*; Cruzain noTriton: 25µM*

What do the screens show for `C=CCn1c(SCC(=O)Nc2ccccc2OC)nnc1-c1ccco1`?
Cruzain inh Det: 1%; Cruzain noTriton: -9%

What do the screens show for `COc1ccc(-c2nc3ccccc3s2)cc1NC(=O)c1cccc(F)c1`?
Cruzain inh Det: -2%; Cruzain noTriton: -2%

What do the screens show for `Cc1ccc(NC(=O)CCc2nnc3n(C)c(=O)c4sccc4n23)cc1C`?
Cruzain inh Det: 0%; Cruzain noTriton: 7%

How did COc1ccccc1NC(=O)NCc1ccc2c(c1)OCO2 do in these assays?
Cruzain inh Det: 2%; Cruzain noTriton: 4%

Results for COc1cc(Nc2nc(SCc3cccc(Cl)c3)nc3ccccc23)cc(OC)c1 ?
Cruzain inh Det: 0%; Cruzain noTriton: 20µM*

What do the screens show for `Cc1sc(NC(=O)c2cc3ccccc3oc2=O)c(C(=O)OC(C)C)c1-c1ccccc1`?
Cruzain inh Det: -1%; Cruzain noTriton: 3.2µM*

How did Cc1cc(=O)c2cc(C(=O)Nc3ccc(C)c(C)c3)ccc2[nH]1 do in these assays?
Cruzain inh Det: -4%; Cruzain noTriton: 6%

Results for Cc1cc(Cl)ccc1OCC(=O)Nn1c(C)ccc1C ?
Cruzain inh Det: -3%; Cruzain noTriton: 2.5µM*

What do the screens show for `CCOc1ccc2nc(NC(=O)CS(=O)(=O)c3ccc(Cl)cc3)sc2c1`?
Cruzain inh Det: -10%; Cruzain noTriton: 5µM*

What do the screens show for `CCOc1ccc(-c2nnn(CC(=O)NCCc3c[nH]c4ccccc34)n2)cc1`?
Cruzain inh Det: -8%; Cruzain noTriton: -17%

Results for COc1ccc(Cl)cc1NC(=O)Cn1nc(Cc2ccncc2)c2ccccc2c1=O ?
Cruzain inh Det: -4%; Cruzain noTriton: 23%

How did Cc1cc(C(F)F)n2nc(C(=O)Nc3ccc(F)c(Cl)c3)nc2n1 do in these assays?
Cruzain inh Det: -4%; Cruzain noTriton: 2%

Results for C(=N\Nc1nc(-c2ccccc2)cs1)/c1ccco1 ?
Cruzain inh Det: -14%; Cruzain noTriton: inconclusive

Results for O=C(CNc1cccc2ccccc12)N/N=C/c1cccc(Oc2ccccc2)c1 ?
Cruzain inh Det: 0%; Cruzain noTriton: 20µM*

What do the screens show for `Cc1ccc(Cl)cc1N1CCN(C(=O)c2ccc(C)c(-n3c(C)nc4cccnc43)c2)CC1`?
Cruzain inh Det: -4%; Cruzain noTriton: inconclusive

How did Cc1nc2sccn2c(=O)c1S(=O)(=O)NCc1ccc(F)cc1 do in these assays?
Cruzain inh Det: 0%; Cruzain noTriton: 17%

Results for O=C1OCCN1C(=O)[C@H]1[C@H](c2ccccc2)C(c2ccccc2)=NN1c1ccccc1 ?
Cruzain inh Det: 1%; Cruzain noTriton: inconclusive

What do the screens show for `Cc1ccc2c(=O)cc(C(=O)Nc3cccc(Cl)c3C)oc2c1C`?
Cruzain inh Det: 0%; Cruzain noTriton: 4%

What do the screens show for `Cc1ccc(Cn2cc(/C=N/Nc3ccc([N+](=O)[O-])cn3)c3ccccc32)cc1`?
Cruzain inh Det: -4%; Cruzain noTriton: 6.3µM*

How did CC(CNC(=O)c1ccc(CSc2nc3ccncc3n2Cc2cccc(F)c2)cc1)c1ccccc1 (stereo not drawn) do in these assays?
Cruzain inh Det: -6%; Cruzain noTriton: 4%

How did O=c1[nH]c(=O)n(C2CCCCC2)c(O)c1C1=Nc2ccccc2SC(c2ccc(Cl)cc2)C1 (stereo not drawn) do in these assays?
Cruzain inh Det: -9%; Cruzain noTriton: inconclusive

How did O=C(NCCCc1nc2ccccc2n1Cc1ccc(F)cc1)C1CCCCC1 do in these assays?
Cruzain inh Det: -6%; Cruzain noTriton: -6%

What do the screens show for `COc1ccccc1[C@@H]1C(c2ccc(F)cc2)=NN(c2ccc(Br)cc2)[C@H]1C(=O)N1CCOC1=O`?
Cruzain inh Det: 1%; Cruzain noTriton: 25µM*

What do the screens show for `CSc1ccc(/C=C(/NC(=O)c2ccc(C)cc2)C(=O)Nc2cccc(F)c2)cc1`?
Cruzain inh Det: -1%; Cruzain noTriton: 20µM*

What do the screens show for `CC1(c2cc([N+](=O)[O-])cc([N+](=O)[O-])c2)CC(C)(C)N(C(=O)c2ccccc2)c2ccccc21` (stereo not drawn)?
Cruzain inh Det: 5%; Cruzain noTriton: 10µM*
